Compound activity deposited in PubChem BioAssay by National Center for Advancing Translational Sciences (NCATS).
Sampled rows, rich in hits. Any-hit rate of the full collection: about 21%.
Shiga inhibitor: A qHTS for Small Molecule Inhibitors of Shiga Toxin. hit rate 9.2% among 290,000. inhibition, % at 38.7 µM. Vero cells, Shiga toxin protein synthesis inhibition reporter; in the data active = inhibition mostly above about 28%, no sharp cut-off; inactive = mostly below about 43%; note: 0% is about no effect
Pf growth 48h: Primary qHTS for delayed death inhibitors of the malarial parasite plastid, 48 hour incubation; P. falciparum luciferase growth in erythrocytes, 48 h; Potency, µM (titrated, usually from 28.7 µM), inactives show at the top dose activity change, negative = inhibition, actives largely listed as inhibitors; hit rate 5.9% among 310,000; AID 504832, 2011; note: potency is the fitted concentration of half-maximal effect; % is set by controls: 0 for no effect and ±100 for the full control effect
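Growth was read as firefly luciferase luminescence after a 48 h, 37 C, 5% CO2 exposure of compounds to reporter-bearing P. falciparum cultures (0.1% parasitemia, 2% hematocrit final) in Albumax-supplemented RPMI 1640.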
CHX counter: Cycloheximide Counterscreen for Small Molecule Inhibitors of Shiga Toxin; cell reporter, cycloheximide protein synthesis inhibition counterscreen; max response, %; hit rate 12% among 300,000; AID 2314, 2010; in the data active = max response mostly above about 13%, no sharp cut-off; inactive = mostly below about 14%; note: read at 38.3 µM for the half of the compounds with a filed dose; 0% is about no effect
Pf growth 96h: Primary qHTS for delayed death inhibitors of the malarial parasite plastid, 96 hour incubation; P. falciparum luciferase reporter growth, 96 h; hit rate 6.9% among 320,000; Potency, µM (highest dose often 28.7 µM), for the others: at the highest dose activity change, negative = inhibition, most hits filed as inhibitors; AID 504834, 2011; note: potency is the fitted concentration of half-maximal effect; % is set by controls: 0 for no effect and ±100 for the full control effect
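Parasite growth measured via integrated firefly luciferase reporter in P. falciparum. Infected erythrocytes at 2% hematocrit, 0.05% parasitemia final were treated 96 hours at 37 C under 5% CO2, and luminescence was read.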
* hit, by the source's call; i = inactive; ? = inconclusive; · = not tested or not shown; [ ] = dose if it differs, or a comment. Unless noted, calls come from the whole dose curve; as a rule, active = well fitted inhibition curve with a large enough effect; inconclusive = small, poorly fitted or top-dose-only effect, or another doubt; inactive = no such curve, though single readings can be large or run the other way.

SMILES | Shiga inhibitor | Pf growth 48h | CHX counter | Pf growth 96h
OC(COc1ccc(Cl)cc1Cl)CN1CCc2ccccc2C1 (stereo not drawn) | -3.5 | -4.2% | -6.6 | ?
CCc1ccc(N2C(=O)NC(=O)/C(=C\C=C\c3ccco3)C2=O)cc1 | 17.5 | 19.7% | 21.9* | -1.4%
COc1ccc(OC)c(/C(O)=C/C(=O)C(=O)Nc2ccccc2OC)c1 | 26.5 | · | 2.0 | 14.7µM*
CS(=O)(=O)N1CCN(c2ccccc2[N+](=O)[O-])CC1 | -3.8 | 58.4% | -1.9 | 25.6%
O=C(Cn1cc(C(=O)C2CC2)c2ccccc21)NCc1ccccc1 | 52.7* | -22.7% | 34.4* | 18.4%
COc1ccc(CCOC(=O)c2ccc(N)c([N+](=O)[O-])c2)cc1 | 20.7 | 9.8% | 14.6 | ?
C/C(=N\Nc1cccc2cccnc12)c1ccccc1O | 46.4* | 368.1% | 36.1* | i
O=C(CSc1nc2ncc(Cl)cc2[nH]1)NCC(=O)Nc1ccc(F)c(F)c1F | 0.5 | 57.5% | -0.7 | 0.0%
COc1ccc(NC(=O)[C@H](C)NC(=O)C2CCN(S(=O)(=O)c3ccc(OC)cc3)CC2)cc1 | -6.2 | -4.9% | -2.8 | -14.6%
CCCCc1ccc(NC(=O)N2CCN(c3cc(C)nc4ccccc34)CC2)c(C)c1 | -4.5 | ? | -0.9 | ?
Cc1nn(C2CCS(=O)(=O)C2)c(C)c1CN(C)C(=O)c1ccccc1 (stereo not drawn) | · | -8.1% | · | -20.1%
CCc1nnc(NC(=O)/C=C/c2ccco2)s1 | 55.2 | 89.4% | 26.7* | 86.2%
C[n+]1cn(Cc2ccc(C#N)cc2)c2ccccc21 | -7.3 | -34.9% | 6.7 | ?
CC(C)(C)OC(=O)NCc1ccc(NC(=O)c2nc[nH]c2C(=O)N[C@@H](Cc2ccccc2)C(=O)OCc2ccccc2)cc1 | -5.5 | 8.28µM* | 2.6 | 4.15µM*
CCCc1cc(=O)oc2cc(OCC(=O)Nc3ccccn3)ccc12 | 66.5* | 101.3% | 25.0* | 181.3%
COC(=O)c1cc(-c2ccc(C)cc2)n[nH]1 | 81.7* | 60.1% | 48.1* | -2.9%
COC(=O)c1ccc(OC)c(CN2CCCN(Cc3cc(C)ccc3C)S2(=O)=O)c1 | -3.7 | 14.7µM* | -3.1 | 12.8%
COc1cccc(C(=O)c2sc(NC(C)C)nc2N)c1 | 51.3* | ? | 36.2* | ?
CCOc1ccc(/C=N/n2cnnc2)cc1 | 1.5 | 0.2% | -1.8 | ·
CC(=O)N1CCC(N(CCN2CCOCC2)C(=S)Nc2ccc(C)c(C)c2)CC1 | 31.0 | 5.8% | 4.7 | 0.0%
O=C(/C=C/c1ccc(Cl)cc1Cl)Nc1cccc(S(=O)(=O)NC2=NCCCCC2)c1 | 12.9* | 23.6% | 26.3* | 47.5%
COc1ccccc1/C=C/C(=O)OCC(=O)N1CCN(S(=O)(=O)c2ccc(C)cc2C)CC1 | · | ? | · | -31.4%
O=C(CNC(=O)c1ccccc1Cl)c1ccccc1 | 65.0* | 135.7% | 50.4* | ?
O=S1(=O)N[C@H](c2ccccc2)C[C@H](c2ccc(C(F)(F)F)cc2)O1 | -6.4 | 33.8% | -2.1 | -23.2%
CCCCNC(=O)c1cc2cccc([N+](=O)[O-])c2[nH]1 | 11.8 | 2.62µM* | 22.5* | ?
SMILES | Shiga inhibitor | Pf growth 48h | CHX counter | Pf growth 96h
CC(C)CC(COCc1ccc(Cl)cc1)N1CCN(C(=O)c2ccc(Cl)cc2Cl)CCC1=O (stereo not drawn) | 13.2 | 10.4µM* | 4.8 | ?
C/C(=N\NC(=O)c1ccccc1[N+](=O)[O-])c1c(O)cc(C)oc1=O | 7.9 | -0.1% | -1.8 | 43.3%
COc1ccc(-c2nnc(SCc3c(C)noc3C)o2)cc1 | 68.4* | 70.6% | 27.2* | -8.8%
O=C1CSC(c2ccc(F)cc2)N1c1c(F)cccc1F (stereo not drawn) | 21.9 | -3.3% | 20.6* | 1.7%
COc1ccccc1NC(=O)Nc1nc(CC(=O)Nc2ccc(N(C)C)cc2)cs1 | · | 49.6% | · | ?
O=C(CSc1nnc(Cn2nnc3ccccc32)o1)Nc1cccc(Cl)c1 | -7.0 | 13.4% | -3.0 | 119.2%
NCCCC[C@H](NC(=O)[C@@H]1CCCN1C(=O)[C@@H](N)CCCN=C(N)N)C(=O)N1CCC[C@H]1C(=O)N[C@@H](CCC(N)=O)C(=O)N[C@@H](CCC(N)=O)C(=O)N[C@@H](Cc1ccccc1)C(=O)O | -9.9 | · | -5.3 | ·
Cc1ccccc1NC(=O)COC(=O)c1cc(S(=O)(=O)N2CCOCC2)ccc1C | · | ? | · | -1.1%
CN(C)S(=O)(=O)N(CC(=O)Nc1ccc(S(=O)(=O)N2CCCC2)cc1)c1ccccc1 | -1.3 | -27.6% | -3.3 | -15.4%
CC(C)C(OC(=O)CN1C(=O)c2ccccc2C1=O)C(=O)NC1CCCCC1 (stereo not drawn) | -2.4 | 6.7% | -5.7 | -3.8%
CCCc1cc(=O)oc2cc(OCC(=O)NCCc3c[nH]c4ccccc34)ccc12 | -2.3 | -23.0% | -0.5 | -11.1%
COc1ccc(CNC(=O)Cn2nnc(-c3ccc(NC(=O)C4CCCCC4)cc3)n2)cc1 | 23.2 | 61.6% | 21.5* | 207.9%
CCN(CC)C(=O)c1[nH]cnc1C(=O)N[C@H](C)c1ccccc1 | · | 70.1% | · | 27.2%
COc1ccc2oc(C(=O)OCC(=O)N3CCCC3=O)c(C)c2c1 | · | 6.7% | · | 14.8%
COc1cc(C(=O)NNC(=S)NC(=O)c2ccc(F)cc2)cc(OC)c1OC | 19.5 | ? | 8.3 | ?
COc1ccc(COc2cccnc2N)cc1 | 56.4* | 104.9% | 35.3* | 113.0%
O=C(CCn1cccn1)Nc1ccc(-c2ccno2)cc1 | 34.1* | 45.7% | 33.1* | 6.1%
O=[N+]([O-])c1ccc(-c2cc(-c3ccc(Cl)cc3)n[nH]2)cc1 | 39.5* | 110.9% | 23.9 | 115.7%
COc1cccc(C(=O)N2CCC(CCC(=O)Nc3cccc(C)c3)CC2)c1 | 3.7 | ? | 8.1 | 1.1%
O=C(c1ccccc1F)N1CCN(c2ccccc2)CC1 | -6.6 | 6.5% | -1.0 | 8.6%
COc1ccc(C(CC(=O)c2ccccc2)CC(=O)c2ccccc2)cc1 | 24.3 | ? | 2.3 | ?
COc1ccc(NC(=O)/C=C/c2ccco2)cn1 | 89.7* | 245.2% | 35.5* | 180.8%
Cc1cc(C)c(NC(=O)CCc2c(C)noc2C)c(C)c1 | · | 0.2% | · | 14.4%
CCC(C)NCC(O)(c1ccc(Cl)cc1)c1ccc(Cl)cc1 (stereo not drawn) | -19.4 | ? | -2.9 | 2.94µM*
O=C1OC(c2cccs2)=N/C1=C/c1ccc(-c2cccc(C(=O)O)c2)o1 | 26.8 | 99.1% | 25.7* | 29.6%
Cc1nnc(SCC(=O)c2cc(C)n(-c3ccc4c(c3)OCO4)c2C)s1 | 35.8* | ? | 18.0* | -13.3%[5.75 µM]
C=CCn1c(SCC(=O)N(C)c2c(N)n(Cc3ccccc3)c(=O)[nH]c2=O)nnc1-c1ccccc1OC | -13.7 | -5.3% | -4.0 | 12.4%
O=C(c1ccccn1)c1cc2ccccc2n1S(=O)(=O)c1ccccc1 | 42.7* | -4.7% | 26.4* | -1.9%
